Laboratory results from PubChem BioAssay AID493201 (National Center for Advancing Translational Sciences (NCATS), 2011).
Records with an inconclusive call do not appear. The source made the active and inactive calls. Calls follow the shape of the dose curve; as a rule, active = well fitted activation curve with a large enough effect; inconclusive = small, poorly fitted or top-dose-only effect; inactive = no such curve, though single readings can be large or run the other way.

Assay: qHTS Assay for Identifying a Potential Treatment of Ataxia-Telangiectasia: Secondary assay (no NCS) hit validation;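 also: phosphorylated KAP1 signal as a proxy for ATM-like kinase activity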; as to activation: 0% is about no effect
Conditions: A-T patient fibroblasts, AlphaLISA, no DNA damage added, 90 min; series mostly up to 76.9 µM; activation: at the top concentration
From the text: NIH Chemical Genomics Center [NCGC]
NIH Molecular Libraries Probe Centers Network [MLPCN]
Assay Submitter (PI): Wei Zheng and Yosef Shiloh
Ataxia-telangiectasia (A-T) is a devastating and progressive disease for which, there is no cure. Although A-T is a multisystem disease, it is stereotyped characterized by its neurological symptoms such as truncal ataxia, due to cerebellar cortical degeneration of the Purkinje and granule cells. Other symptoms of A-T are telangiectasias (dilated blood vessels), primary immunodeficiency, marked sensitivity to ionizing radiation (IR), chromosomal instability and predisposition to cancer.
The underlying genetic cause of A-T is null mutations in the ATM (A-T mutated) gene. ATM is a nuclear serine/threonine kinase that functions as a master regulator of the cellular responses to double strand breaks (DSBs) in the DNA. Upon activation by DSBs, ATM phosphorylates a plethora of downstream targets, including KAP-1 on […]. KAP-1 phosphorylation occurs shortly in response to DSBs and mediates global chromatin relaxation, which facilitates DSB repair. To screen for small molecules that will compensate for the loss of ATM in cells derived from A-T patients, we monitored KAP-1 phosphorylation as a readout for ATM-like activity using an AlphaLISA assay. This secondary assay omits NCS, which creates double-stranded DNA breaks.
Step,Parameter,Value,Description
1. Cell Plating, 3 ul, 500 cells/well in OPTI-MEM, 1% FBS, 1% Pen/Strep
3. Library compounds, 23 nl, 76.7 - 0.61uM dilution series final concentration
4. Incubation, 60 min, 37C, 5% CO2, 95% humidity
6. Incubation, 30 min, 37C, 5% CO2, 95% humidity
7. Reagent, 1 ul, Premixed detection reagents and lysis buffer
8. Reagent, 1 ul, 0.6% Antifoam A
9. Incubation, 6 hr, 25C, 95% humidity
10. Readout, EnVision, EnVision plate reader. AlphaScreen 1536-well protocol
Cells were plated using medium-binding white solid-bottom tissue culture treated Kalypsys plates. Multidrop dispense of 3 uL of F2112 (hTERT immortalized A-T patient fibroblast cells). Detection reagent and lysis buffer was 3.75nM Rab-a-pKAP1 antibody bound to 75 ng/ul AlphaScreen SA donor bead, 3.75 nM Biot-M-a-KAP1 antibody bound to AlphaLISA protein A acceptor bead, 0.5x protease inhibitor cocktail and 0.25x PerkinElmer lysis buffer. EnVision protocol for 1536-well AlphaScreen read (30ms excitation, 100ms read), about 10 min/plate.
Potency is read from the fitted curve at half-maximal effect.

| Compound | activation | Potency |
| --- | --- | --- |
| Cc1cccc(N2C(=O)NC(=O)/C(=C\C=C\c3ccco3)C2=O)c1 | 0% (inactive) | – |
| CCN(CC)S(=O)(=O)c1cccc(N=Nc2c(O)n(CC)c(=S)n(CC)c2=O)c1 | – | 18.4 µM (active) |
| COC(=O)C1=C(c2ccc(OCc3ccccc3)cc2)C[C@@H]2CC[C@H]1N2C(=O)NCc1cccc(C(F)(F)F)c1 | – | 4.12 µM (active) |
| S=c1[nH]nc(Cn2c(-c3ccccn3)nc3ccccc32)n1-c1ccc2c(c1)OCCO2 | – | 41.2 µM (active) |
| Cc1ccc(-n2c(O)c(C=NCC3CCCO3)c(=O)[nH]c2=O)c(C)c1 (stereo not drawn) | 12.2% (inactive) | – |
| Cc1ccc(C)c(NP(=O)(Oc2ccccc2)Oc2ccccc2)c1 | 13.9% (inactive) | – |
| CCc1ccc(N2C(=O)NC(=O)/C(=C\C=C\c3ccco3)C2=O)cc1 | -11% (inactive) | – |
| O=C1Nc2ccccc2C1Cc1nc2ccccc2c(=O)n1-c1ccccc1 (stereo not drawn) | 16.9% (inactive) | – |
| CCCCC(=O)N/N=C/c1c(O)n(CCC2=CCCCC2)c(=O)[nH]c1=O | – | 14.6 µM (active) |
| CC1(C)C[C@H]2C=C(C=O)[C@]3(C=O)C[C@]3(C)[C@H]2C1 | -1.69% (inactive) | – |
| Cc1cc(O)c2c(c1)C(=O)C13C(=C2O)C(=O)[C@H]2[C@@H](O)[C@@H]1[C@H]1[C@H](O)[C@@H]3C(=O)C3=C(O)c4c(O)cc(C)cc4C(=O)C312 (stereo partly drawn) | 10.8% (inactive) | – |
| CCN1C(=O)N(CC)C(=O)C2(Cc3ccccc3N3CCN(c4ccccc4)CC32)C1=O (stereo not drawn) | -9.68% (inactive) | – |
| CC(C)c1ccc(-n2c(O)c(C=NC(CCS(C)=O)C(=O)O)c(=O)[nH]c2=S)cc1 (stereo not drawn) | -11.9% (inactive) | – |
| Cc1nc2ccccc2c(=O)n1-c1ccc(F)cc1F | 33.3% (inactive) | – |
| CN1CCCC(C(O)(c2ccccc2)c2ccccc2)C1 (stereo not drawn) | 18.6% (inactive) | – |
| C/C=C/c1ccc2c(c1)OCO2 | 58.1% (inactive) | – |
| CN1CCN(c2ccc([N+](=O)[O-])c3no[n+]([O-])c23)CC1 | 3.23% (inactive) | – |
| CCN(CC)S(=O)(=O)c1ccc(C(=O)NC2CN3CCC2CC3)cc1 (stereo not drawn) | -4.35% (inactive) | – |
